High-throughput results from PubChem.
MEKK2wt PB1 HTS – modulators of MEK5 binding to wildtype MEKK2, primary screen, biochemical, multiplex bead flow cytometry, Alexa488-MEK5. Mitogen-activated protein kinase kinase kinase 2 (Homo sapiens), Q9Y2U5. Alexa488-MEK5 binding to MEKK2 WT; actives lie on both sides. binding response (% of control), % at 10 µM. 1.1% of 290,000 active. AID 1531, 2009; in the data active = binding response below about 67% or above about 130%
CRFBP-R2 agonist – agonists of CRF-BP/CRF-R2 complex, primary screen, cell-based, HEK293, calcium dye fluorescence, uHTS. calcium dye fluorescence (FLIPR); percent of saturating CRF peptide response. 0.46% of 350,000 active. CRF-binding protein / CRF receptor 2 complex (human). activation, % at 13.2 µM;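 active = activation of at least 50%, plus an integration ratio under a set limit after plate pattern correction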;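 also: plate controls were neutral control wells without compound for no effect and CRF at EC100 for full effect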
CRFBP-R2 block – antagonists of CRF-BP/CRF-R2 complex, primary screen, cell-based, HEK293, calcium dye fluorescence, uHTS | AID 588475, 2011 | inhibition, % at 11.8 µM | 0.59% of 350,000 active | CRF-induced calcium fluorescence;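 active = inhibition of the ligand-induced calcium signal above about 50% at the single tested concentration, limit read from the data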
MEKK2 mut-MEK5 – MEK5 binding signal on mutant MEKK2 PB1, primary screen, biochemical, multiplex bead flow cytometry, Alexa488-MEK5; Alexa488-MEK5 binding to MEKK2 mutant; percent response, % at 10 µM; 0.35% of 290,000 active; AID 1530, 2009; in the data active = percent response above about 24%, passing the limit was not always enough
MEKK3 PB1 HTS – modulators of MEKK3-MEK5 PB1 binding, primary screen, biochemical, wildtype MEKK3, multiplex bead flow cytometry, Alexa488-MEK5; Mitogen-activated protein kinase kinase kinase 3 (Homo sapiens), Q99759; bead-based flow cytometry, Alexa488-MEK5 binding to MEKK3; actives lie on both sides; 0 = blocked by unlabeled MEK5, 100 = vehicle; binding response (% of control), % at 10 µM; 1.4% of 290,000 active;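 active = binding response more than 3 SD above or below the average of its plate-row segment, actives on both sides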;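 also: Alexa488 bead fluorescence after subtracting the streptavidin-only scavenger bead signal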
ABCB6 inh MLPCN – ABCB6 transporter inhibitors, primary screen, K562-ABCB6 cells, flow cytometry, MLPCN library. fluorescence ratio to DMSO, % at 10 µM. 0.19% of 360,000 active. K562-ABCB6 porphyrin accumulation, 1 h; active compounds read low. ATP-binding cassette sub-family B member 6 (Homo sapiens), Q9NP58;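 active = fluorescence ratio to DMSO below 75%, the collection mean minus 3 SD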;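 also: signal is porphyrin accumulated inside mitochondria; 100% equals median channel fluorescence of DMSO control wells; lower ratio means ABCB6 inhibition with less porphyrin fluorescence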
* hit, by the source's call; . = no result shown. Only some compounds are listed: those with a hit (about 2.9% of all), similar ones and a draw of the others.

SMILES	MEKK2wt PB1 HTS	CRFBP-R2 agonist	CRFBP-R2 block	MEKK2 mut-MEK5	MEKK3 PB1 HTS	ABCB6 inh MLPCN
Cc1ccc(S(=O)(=O)NC2=NCN(C3CCN(Cc4ccccc4)CC3)CN2)cc1	.	0.0	108.9*	.	.	105.0
COC1=C/C(=C/c2c(N)n3nc(-c4ccc(C)cc4)sc3nc2=O)C=CC1=O	94.0	195.0*	-226.2	4.0	107.0	110.0
Cc1ccc(S(=O)(=O)NC(Cc2ccc(Cl)cc2)C(=O)O)cc1 (stereo not drawn)	109.0	-2.1	-2.1	6.0	104.0	94.0
COc1ccc2c(c1)C1NC(=S)NC(C)(O2)C1C(=O)Nc1ccc(Cl)cc1 (stereo not drawn)	100.0	-2.5	5.3	-1.0	120.0	94.0
O=C(NCc1n[nH]c(=S)n1-c1ccc(Cl)c(Cl)c1)c1ccc(S(=O)(=O)N2CCCCC2)cc1	98.0	0.0	1.3	4.0	102.0	93.0
COc1ccc(NS(=O)(=O)c2ccc(C(=O)N3CCC(C)CC3)cc2)cc1	.	65.1*	-8.8	.	.	101.0
Cc1nc(N2CCN(Cc3ccccc3)CC2)nc2c1C(=O)CC(c1ccco1)C2 (stereo not drawn)	115.0	1.0	3.6	9.0	106.0	95.0
CCn1c(CC(=O)Nc2ccc(Cl)c(Cl)c2)nnc1SCc1ccc(C)cc1	107.0	0.5	14.6	11.0	97.0	103.0
COc1ccc(C(=O)NCc2nnc(SCC(=O)Nc3ccccc3OC)o2)cc1	103.0	-1.3	-7.7	1.0	101.0	105.0
CN(C(=O)COC(=O)c1ccc(Br)c([N+](=O)[O-])c1)c1c(N)n(Cc2ccccc2)c(=O)[nH]c1=O	.	1.9	3.8	.	.	98.0
CN(CC(=O)NCc1ccc(F)cc1)S(=O)(=O)c1cccc2nsnc12	97.0	-0.4	20.2	-5.0	98.0	95.0
CN(CC(=O)NCc1ccc(F)cc1)S(=O)(=O)c1ccc(Br)s1	98.0	-0.6	72.5*	1.0	101.0	93.0
COc1cccc(C(C)(O)c2nc(-c3ccc(F)c(Cl)c3)cs2)c1 (stereo not drawn)	.	.	.	.	.	100.0
Cc1ccc(CN2C(=O)CCC2C(=O)NCCc2ccccc2)cc1 (stereo not drawn)	102.0	-0.2	4.1	3.0	99.0	102.0
COc1ccc(S(=O)(=O)N2CCCCCC2)cc1C(=O)N(C)CC(=O)Nc1ccccc1C(F)(F)F	.	-1.6	2.7	.	.	95.0
OC(C#CCN1CCCCCC1)(c1ccccc1)c1cccnc1 (stereo not drawn)	112.0	-1.0	117.2*	-1.0	104.0	127.0
O=C(COC(=O)c1ccccc1C(=O)c1ccc(Cl)c([N+](=O)[O-])c1)NC1CC1	98.0	-5.9	52.0*	-7.0	94.0	98.0
COC(=O)c1cc(C#N)c(N(C)Cc2ccccc2)nc1C	99.0	2.7	61.7*	16.0	97.0	102.0
CCN(CC)S(=O)(=O)c1ccc(Cl)c(NC(=O)c2cc(Cl)cc(Cl)c2)c1	94.0	1.5	53.0*	-2.0	96.0	98.0
Cc1cc2cc(CNC(=S)NCc3ccccc3)ccc2n1C	98.0	0.9	13.8	-9.0	97.0	103.0
Cc1ccc(C(=O)NNC(=S)NC(=O)COc2ccccc2)cc1	94.0	141.7*	-62.7	-1.0	98.0	93.0
Fc1ccc(C2=CC(c3ccco3)n3ncnc3N2)cc1 (stereo not drawn)	95.0	65.0*	-6.7	-1.0	97.0	102.0
O=[N+]([O-])c1c(NCCCO)cc(Sc2ccc(Cl)cc2)c2nonc12	100.0	-0.4	5.8	-1.0	121.0	102.0
CC1CN(C(=O)CN2C(=O)c3ccccc3C2=O)CC(C)O1 (stereo not drawn)	102.0	2.0	-18.1	6.0	97.0	159.0
O=C(O)C1=CCCNC1	113.0	-0.9	56.8*	5.0	116.0	97.0
